# Measured values reported in PubChem BioAssay (EPA / NIEHS).
# Records with an inconclusive call do not appear. Some structures have more than one record in an assay (separate samples or runs), and their calls can disagree. Activity calls are given as the source filed them. Rule for the calls, unless noted: active = hit-call score of the fitted dose curve at least 0.9, where 1 is the maximum; inactive = score below 0.9.
# Assays:
# [1] = CCTE_Shafer_MEA_dev_spike_duration_mean: CCTE's Neural Network Formation Assay for Mean Spike Duration, Shafer Lab (AID 2284051);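 note: mean network spike duration pooled as area under curve over DIV 5 to 12 recordings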;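 for AC50: potency for a decrease in mean network spike duration versus DMSO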
# Outline: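 Primary rat cortical neurons on 16-electrode MEA wells (PEI-coated, laminin in plating drop), exposed from plating through DIV 12 with compound renewed at DIV 5 and 9. Mean network-spike duration recorded DIV 5, 7, 9, 12; trapezoidal AUC across days, DMSO baseline.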
# [2] = CCTE_Shafer_MEA_dev_network_spike_duration_std: CCTE's Neural Network Formation Assay for Standard Deviation of Network Spike Duration, Shafer Lab (AID 2284052);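 note: area under curve of spike duration SD across recording days 5 to 12; hits are decreases in network spike duration SD versus DMSO vehicle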
# Outline: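 Primary rat cortical neurons on PEI-coated 16-electrode MEA wells, exposed from plating day 0 through day 12 with compound renewed at DIV 5 and 9. Network spike duration SD recorded on days 5, 7, 9, 12, collapsed as trapezoidal AUC; loss-of-signal fit versus DMSO.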
# [3] = CCTE_Shafer_MEA_dev_per_network_spike_spike_number_mean: CCTE's Neural Network Formation Assay for Mean Number of Spikes in a Network Spike, Shafer Lab (AID 2284053);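 for AC50: fitted as decrease in spikes per network spike relative to DMSO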
# Outline: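 Primary rat cortical neurons on 48-well, 16-electrode MEA plates were exposed from plating to DIV 12, with dosing renewed on DIV 5 and 9. Spikes per network spike (0.05 s peak window) were recorded on DIV 5, 7, 9 and 12 and collapsed as trapezoidal AUC versus DMSO.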
# [4] = CCTE_Shafer_MEA_dev_per_network_spike_spike_percent: CCTE's Neural Network Formation Assay for Percent of Spikes in a Network Spike, Shafer Lab (AID 2284054)
# Outline: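 Rat primary cortical cultures, 1.5 x 10^5 cells/well on MEA. Continuous compound exposure d0–12, medium/compound renewed DIV 5, 9. Network-spike spike % (0.05 s peak window), AUC over 4 recordings, DMSO baseline.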
# [5] = CCTE_Shafer_MEA_dev_LDH: CCTE's Lactate Dehydrogenase Assay for Cytotoxicity in the Neural Network Formation Assay, Shafer Lab (AID 2284068; active = hit-call score of the fitted dose curve at least 0.9, where 1 is the maximum;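 note: exposure for twelve days from plating with re-dosing on DIV 5 and 9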)
# Outline: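 Primary rat cortical neurons were plated on PEI/laminin MEA plates and exposed from day 0 for twelve days, with compound renewed at DIV 5 and 9. Cytotoxicity was determined by spectrophotometric LDH assay relative to DMSO.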
# [6] = CCTE_Shafer_MEA_dev_AB: CCTE's Alamar Blue Assay for Cytotoxicity in the Neural Network Formation Assay, Shafer Lab (AID 2284083; active = hit-call score of the fitted dose curve at least 0.9, where 1 is the maximum;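 note: twelve days of exposure from plating with re-dosing on DIV 5 and 9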)
# Outline: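 Primary rat cortical neurons on PEI-coated 48-well MEA plates, 1.5 x 10^5 cells/well in laminin drop; compound exposure from day 0 of plating for twelve days, renewed at medium changes on DIV 5 and 9. Viability read as resazurin reduction by fluorescence, relative to DMSO.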
# [7] = system: DIO3 (gene 1735); experiment: CCTE_GLTED_hDIO3: CCTE's human Deiodinase 3 (DIO3) Inhibition Assay, Great Lakes Toxicology and Ecology Division (GLTED) Lab (AID 2284055; active = hit-call score of the fitted dose curve at least 0.9, where 1 is the maximum;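 note: potency is for inhibition seen as loss of released iodide signal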)
# Outline: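 Human DIO3 from an adenovirus expression system is incubated 3 h with test chemical. Released iodide is quantified by Sandell-Kolthoff absorbance, in triplicate plates. Loss of signal is fitted relative to DMSO.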
# [8] = CCTE_Shafer_MEA_acute_AB: CCTE's Alamar Blue Assay for Cytotoxicity in the Neural Acute Assay, Shafer Lab (AID 2284069; active = hit-call score of the fitted dose curve at least 0.9, where 1 is the maximum;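 note: active compounds lower the viability signal compared with DMSO wells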)
# Outline: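 Primary rat cortical neurons on MEA plates, exposed acutely after baseline recording on day 13 or 15 post-plating. Viability by CellTiter Blue resazurin reduction (1:6 reagent dilution), fluorescence 544/590 nm; loss of signal versus DMSO.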
# [9] = UKN5_HCS_SBAD2_cell_viability: Viability Assessment in the University of Konstanz (UKN) Leist Lab Neurite Outgrowth Assay in human iPSC-derived immature Dorsal Root Ganglia Neurons (UKN5) (AID 2284056)
# Method: UKN5_HCS_SBAD2 is a cell-based, multiplexed-readout assay screening for neurite outgrowth and cell viability that uses SBAD2 (peripheral neurons differentiated from iPSC), a human peripheral nervous system cell line, with measurements taken at […] after chemical dosing in a microplate: 96-well plate. UKN5, also referred to as PeriTox, is an assay that uses human iPSC line SBAD2 as a model of peripheral neurons. Following 24 hr chemical exposures in multi-well plates, neurite area is evaluated as a marker of neurite outgrowth using high-content imaging of cells stained with calcein-AM. Cell viability is assessed using stain Hoechst H-33342.UKN5_HCS_SBAD2_cell_viability is an assay component measured from the UKN5_HCS_SBAD2 assay. It is designed to make measurements of enzyme activity, a form of viability reporter, as detected with Fluorescence intensity signals by HCS Fluorescent Imaging.The assay endpoint UKN5_HCS_SBAD2_cell_viability was analyzed with bidirectional fitting relative to DMSO as the negative control and baseline of activity. Using a type of viability reporter, gain or loss-of-signal activity can be used to understand viability effects. To generalize the intended target to other relatable targets, this assay endpoint is annotated to the cell cycle intended target family, where the subfamily is viability. […]
# [10] = UKN5_HCS_SBAD2_neurite_outgrowth: University of Konstanz (UKN) Leist Lab Neurite Outgrowth Assay in human iPSC-derived immature Dorsal Root Ganglia Neurons (UKN5) (AID 2284070); settings: actives raise or lower the signal
# Method: UKN5_HCS_SBAD2 is a cell-based, multiplexed-readout assay screening for neurite outgrowth and cell viability that uses SBAD2 (peripheral neurons differentiated from iPSC), a human peripheral nervous system cell line, with measurements taken at […] after chemical dosing in a microplate: 96-well plate. UKN5, also referred to as PeriTox, is an assay that uses human iPSC line SBAD2 as a model of peripheral neurons. Following 24 hr chemical exposures in multi-well plates, neurite area is evaluated as a marker of neurite outgrowth using high-content imaging of cells stained with calcein-AM. Cell viability is assessed using stain Hoechst H-33342.UKN5_HCS_SBAD2_neurite_outgrowth is an assay component measured from the UKN5_HCS_SBAD2 assay. It is designed to make measurements of neurite outgrowth, a form of morphology reporter, as detected with Fluorescence intensity signals by HCS Fluorescent Imaging.The assay endpoint UKN5_HCS_SBAD2_neurite_outgrowth was analyzed with bidirectional fitting relative to DMSO as the negative control and baseline of activity. Using a type of morphology reporter, gain or loss-of-signal activity can be used to understand developmental effects. To generalize the intended target to other relatable targets, this assay endpoint is annotated to the neurodevelopment intended target family, where the subfamily is neurite outgrowth. […]
smiles,measurement,setting,value
O=C(C=C(O)C(F)(F)F)C(F)(F)F,outcome,[1],inactive
same,outcome,[2],inactive
same,outcome,[3],inactive
same,outcome,[4],inactive
same,outcome,[5],inactive
COC(=O)C(F)(F)C(F)(F)C(F)(F)C(F)(F)C(F)(F)F,outcome,[1],inactive
same,outcome,[2],inactive
same,outcome,[3],inactive
same,outcome,[4],inactive
O=CC(F)(F)C(F)(F)C(F)(F)F,outcome,[1],inactive
same,outcome,[2],inactive
same,outcome,[3],inactive
same,outcome,[4],inactive
same,outcome,[6],inactive
Cc1cc(Cc2cc(C)cc(C(C)(C)C)c2O)c(O)c(C(C)(C)C)c1,AC50,[7],14.2 µM (active)
FCOC(C(F)(F)F)C(F)(F)F,outcome,[1],inactive
same,outcome,[2],inactive
same,outcome,[3],inactive
same,outcome,[4],inactive
same,outcome,[6],inactive
CCCCCCCCCCCC,AC50,[7],22.7 µM (active)
CCCCCCCCCCCCOS(=O)(=O)O,AC50,[7],99.6 µM (active)
CCCCc1oc2ccccc2c1C(=O)c1cc(I)c(OCCN(CC)CC)c(I)c1,outcome,[8],inactive
NC(=NCCCCCCN=C(N)/N=C(\N)Nc1ccc(Cl)cc1)/N=C(\N)Nc1ccc(Cl)cc1,AC50,[7],2.65 µM (active)
N=C(N)c1ccc(OCCCCCOc2ccc(C(=N)N)cc2)cc1,outcome,[8],inactive
CCCCCCCCCCCCOC(=O)c1cc(O)c(O)c(O)c1,AC50,[7],6.66 µM (active)
Nc1ccn([C@@H]2O[C@H](CO)[C@@H](O)C2O)c(=O)n1 (some centres undefined),AC50,[1],0.358 µM (active)
same,AC50,[2],0.239 µM (active)
same,AC50,[3],0.205 µM (active)
same,AC50,[4],0.119 µM (active)
same,outcome,[9],inactive
same,AC50,[5],1 µM (active)
same,AC50,[10],0.611 µM (active)
same,AC50,[6],0.969 µM (active)
OCC(CO)(CBr)CBr,outcome,[8],inactive
Oc1c(Cl)cc(Cl)cc1Sc1cc(Cl)cc(Cl)c1O,outcome,[8],inactive
O=C(F)C(F)(F)C(F)(F)C(F)(F)C(=O)F,outcome,[1],inactive
same,outcome,[2],inactive
same,outcome,[3],inactive
same,outcome,[4],inactive
same,outcome,[6],inactive
O=C(OC(=O)C(F)(F)C(F)(F)F)C(F)(F)C(F)(F)F,outcome,[1],inactive
same,outcome,[2],inactive
same,outcome,[3],inactive
same,outcome,[4],inactive
same,outcome,[6],inactive
COC(=O)C(F)(F)C(F)(F)C(F)(F)F,outcome,[1],inactive
same,outcome,[2],inactive
same,outcome,[3],inactive
same,outcome,[4],inactive
CCC(C)c1ccccc1O (centres undefined),outcome,[8],inactive
FC(F)=C(F)C(F)(F)C(F)(F)C(F)(F)C(F)F,outcome,[1],inactive
same,outcome,[2],inactive
same,outcome,[3],inactive
same,outcome,[4],inactive
O=C(O)C(F)(F)OC(F)(F)C(F)(F)OC(F)(F)C(F)(F)OC(F)(F)C(F)(F)C(F)(F)C(F)(F)F,outcome,[1],inactive
same,outcome,[2],inactive
same,outcome,[3],inactive
same,outcome,[4],inactive
same,AC50,[7],37.1 µM (active)
same,outcome,[5],inactive
same,outcome,[6],inactive
O=CC(F)(F)C(F)(F)C(F)(F)C(F)F,outcome,[1],inactive
same,outcome,[2],inactive
same,outcome,[3],inactive
same,outcome,[4],inactive
O=P(O)(O)CCC(F)(F)C(F)(F)C(F)(F)C(F)(F)C(F)(F)C(F)(F)F,outcome,[1],inactive
same,outcome,[2],inactive
same,outcome,[3],inactive
same,outcome,[4],inactive
same,outcome,[5],inactive
same,outcome,[6],inactive
CC(C)c1c(C(=O)Nc2ccccc2)c(-c2ccccc2)c(-c2ccc(F)cc2)n1CC[C@@H](O)C[C@@H](O)CC(=O)O,AC50,[1],0.00474 µM (active)
same,AC50,[2],0.00268 µM (active)
same,AC50,[3],0.00816 µM (active)
same,AC50,[4],0.00821 µM (active)
same,AC50,[5],0.00148 µM (active)
same,AC50,[6],0.0258 µM (active)
CC(=O)Nc1ccc(O)cc1,outcome,[1],inactive
same,outcome,[2],inactive
same,outcome,[3],inactive
same,outcome,[4],inactive
same,outcome,[5],inactive
same,outcome,[8],inactive
same,outcome,[6],inactive
CCCCCCCCCC=CCC1CC(=O)OC1=O (centres undefined),AC50,[7],27.2 µM (active)
O=C1NS(=O)(=O)c2ccccc21,outcome,[1],inactive
same,outcome,[2],inactive
same,outcome,[3],inactive
same,outcome,[4],inactive
same,outcome,[5],inactive
CN(C)CCOC(c1ccccc1)c1ccccc1,AC50,[1],10 µM (active)
same,outcome,[2],inactive
same,outcome,[3],inactive
same,AC50,[4],14 µM (active)
same,outcome,[8],inactive
same,outcome,[6],inactive
C=CC(F)(F)C(F)(F)C(F)(F)C(F)(F)F,outcome,[1],inactive
same,outcome,[2],inactive
same,outcome,[3],inactive
same,outcome,[4],inactive
same,outcome,[6],inactive
CN(Cc1cnc2nc(N)nc(N)c2n1)c1ccc(C(=O)N[C@@H](CCC(=O)O)C(=O)O)cc1,AC50,[1],0.0343 µM (active)
same,AC50,[2],0.0422 µM (active)
same,AC50,[3],0.0258 µM (active)
same,AC50,[4],0.0253 µM (active)
same,AC50,[5],0.00802 µM (active)
same,AC50,[6],0.0389 µM (active)
NC(C(F)(F)F)C(F)(F)F,outcome,[1],inactive
same,outcome,[2],inactive
same,outcome,[3],inactive
same,outcome,[4],inactive
same,outcome,[6],inactive
O=C(O)CCC(F)(F)C(F)(F)C(F)(F)C(F)(F)C(F)(F)F,outcome,[1],inactive
same,outcome,[2],inactive
same,outcome,[3],inactive
same,outcome,[4],inactive
same,outcome,[5],inactive
Oc1ccc(Cc2ccccc2O)cc1,outcome,[8],inactive
CN(CCO)S(=O)(=O)C(F)(F)C(F)(F)C(F)(F)C(F)(F)C(F)(F)C(F)(F)C(F)(F)C(F)(F)F,outcome,[1],inactive
same,outcome,[2],inactive
same,outcome,[3],inactive
same,outcome,[4],inactive
O=C(CC(=O)C(F)(F)C(F)(F)C(F)(F)F)c1cccs1,AC50,[1],7.7 µM (active)
same,outcome,[2],inactive
same,AC50,[3],3.72 µM (active)
same,AC50,[4],3.48 µM (active)
same,AC50,[5],8.63 µM (active)
same,AC50,[6],9.02 µM (active)
OCC(F)(F)C(F)(F)C(F)(F)C(F)(F)C(F)(F)C(F)(F)C(F)(F)C(F)(F)C(F)(F)C(F)(F)C(F)(F)F,AC50,[1],6.13 µM (active)
same,outcome,[1],inactive
same,outcome,[2],inactive
same,AC50,[3],6.63 µM (active)
same,outcome,[3],inactive
same,AC50,[4],9.08 µM (active)
same,outcome,[4],inactive
same,AC50,[5],9.45 µM (active)
same,outcome,[5],inactive
same,AC50,[6],18.9 µM (active)
same,outcome,[6],inactive
O=P(O)(O)CCC(F)(F)C(F)(F)C(F)(F)C(F)(F)C(F)(F)C(F)(F)C(F)(F)C(F)(F)F,AC50,[1],7.74 µM (active)
same,outcome,[2],inactive
same,AC50,[3],4.23 µM (active)
same,AC50,[4],5.38 µM (active)
same,AC50,[5],8.87 µM (active)
same,AC50,[6],8.79 µM (active)
O=C(CCCN1CCC(O)(c2ccc(Cl)cc2)CC1)c1ccc(F)cc1,AC50,[1],1.78 µM (active)
same,AC50,[2],1.88 µM (active)
same,AC50,[3],0.753 µM (active)
same,AC50,[4],2.98 µM (active)
same,AC50,[9],55.6 µM (active)
same,AC50,[5],7.35 µM (active)
same,AC50,[10],20.2 µM (active)
same,outcome,[6],inactive
O=C(F)C(F)(F)C(F)(F)C(F)(F)C(F)F,outcome,[1],inactive
same,outcome,[2],inactive
same,outcome,[3],inactive
same,outcome,[4],inactive
same,outcome,[6],inactive
